Measured values reported in PubChem BioAssay AID651820 (National Center for Advancing Translational Sciences (NCATS), 2012).
Out of some 340,000 compounds screened, about 12,000 (3.5%) were called active. Entries that show only a call come without a potency. Roughly 18% stayed inconclusive and do not appear here. Calls come from the whole dose curve; as a rule, active = well fitted inhibition curve with a large enough effect; inconclusive = small, poorly fitted or top-dose-only effect, or another doubt; inactive = no such curve, though single readings can be large or run the other way. Many of the other results were omitted from the sample, so actives are more common in it than they were.

Assay: qHTS Assay for Inhibitors of Hepatitis C Virus (HCV)
Settings: Huh7.5.1 HCVcc-Cre infection, luciferase reporter, 44 h; series mostly up to 41.8 µM
From the text: Hepatitis C virus (HCV) infects about 200 million people in the world. Many infected people progress to chronic liver disease including cirrhosis with a risk of developing liver cancer. To date, there is no effective vaccine for hepatitis C. Current therapy based on interferon is only effective in about half of the patients and is associated with significant adverse effects. The fraction of people with HCV who can complete a successful treatment is estimated to be no more than 10 percent. Recent development of direct-acting antivirals against HCV, such as protease and polymerase inhibitors, is promising but still requires combination with peginterferon and ribavirin for maximal efficacy. In addition, these agents are associated with high rate of resistance and many have significant side effects. Due to the lack of a culture system for infectious HCV, the search for new HCV drugs has been greatly hampered. […] High-throughput screening (HTS) with an infectious HCV system would cover the complete spectrum of potentially druggable targets in all stages of HCV lifecycle, and would have more biological relevance than other cell-based assays. Moreover, targeting several key processes in the viral life cycle may not only increase antiviral efficacy; more importantly, it may also reduce the capacity of the virus to develop resistance to the compound. The goal of this project is to identify novel HCV inhibitors as new therapies for hepatitis C, using a highly sensitive and specific assay platform which is based on a HCV infectious cell culture system established in the laboratory and adapted for high-throughput HCV drug screen. NIH Chemical Genomics Center [NCGC] NIH Molecular Libraries Probe Centers Network [MLPCN] MLPCN Grant: MH095511 Assay Submitter (PI): Jake Liang, NIDDK
The assay will start with plating 1,000 cells/well in 3 µL volume and culture for 4 h. Then 23 nL of compounds from the library collection will be added to each well, followed by adding 2.5 µL of HCVcc-Cre virus (~ 0.5 moi) and further cultured for 44 h before the luciferase assay. A volume of 4.5 µL luciferase substrates will be added to each well and the plates will be incubated at room temperature for 15 min. and then read for 15 sec. for the luciferase activity

SMILES | Potency
COc1ccccc1OCc1nnc(SCC(N)=O)n1-c1ccccc1 | inactive
CC1CCN(c2c(NCc3ccc(C(=O)NCc4ccccc4)cc3)c(=O)c2=O)CC1 | inactive
CCOC(=O)N1CCN(C(c2cccnc2)c2ccc3cccnc3c2O)CC1 (centres undefined) | inactive
Cc1cccc(CC2(O)C(=O)Nc3ccccc32)n1 (centres undefined) | inactive
COc1ccc(-c2nn(C)c(=O)c3ccccc23)cc1NC(=O)COc1ccccc1 | 10 µM (active)
COc1ccccc1/C=C/C1=NC(=C\N(C)C)/C(=O)O1 | 11.2 µM (active)
O=C(COC(=O)c1n[nH]c2ccccc12)Nc1ccccc1Br | inactive
CCOC(=O)c1csc(NC(=O)c2ccc(S(=O)(=O)N3CCCC3)cc2)n1 | inactive
O=S(=O)(Nc1ncnc2sccc12)c1cccc(F)c1 | inactive
O=C(COC(=O)CSc1ccccc1)Nc1ccc(F)cc1F | inactive
CN(c1ccc(C(=O)N2CCc3ccccc3C2)cc1)S(C)(=O)=O | inactive
CC(C)C(NC(=O)c1c(F)cccc1F)C(=O)NNC(=O)c1ccccc1 (centres undefined) | inactive
CCOC(=O)c1ccc(NC(=O)Cn2nnc(-c3ccc(C)cc3)n2)cc1 | inactive
COc1ccccc1/C=C/C(=O)OCC(=O)NC1CCCCCC1 | inactive
CCCC(O)(c1ccccc1)C(c1ccccc1)c1ccccn1 (centres undefined) | inactive
COc1cccc2oc(CCc3ccccc3)cc(=O)c12 | inactive
O=c1[nH]c(SCc2cccc(F)c2)nc2ccccc12 | inactive
CC(=O)c1c(OCC(=O)N(C)C2CCCCC2)ccc2c(C)cc(=O)oc12 | inactive
COCCNc1nc(-n2nc(C)cc2C)nc2sc3c(c12)CCCC3 | 10 µM (active)
CCOc1cc(/C=C(\C#N)c2nc(-c3cccs3)c(NC(C)=O)s2)ccc1O | 0.891 µM (active)
COc1ccc(NC(=O)CN(C)C(=O)/C=C/c2cn(Cc3ccccc3)nc2-c2cccnc2)cc1 | inactive
COc1ccc(C2(C)ON(c3ccccc3C(F)(F)F)C2=O)cc1 (centres undefined) | inactive
CC(C)(C)C(=O)COC(=O)c1cc(S(=O)(=O)N2CCCCC2)ccc1N1CCOCC1 | inactive
COc1ccc2nc3n(c(=O)c2c1)-c1cc(C)ccc1C(=O)NC3Cc1ccc(O)cc1 (centres undefined) | inactive
CCC(=O)N1CCc2cc(Br)c(S(=O)(=O)NCCN3CCCCC3CC)cc21 (centres undefined) | inactive
CN1C(C(=O)NCC2CC2)CC2Cn3c(nc4ccccc43)C21 (centres undefined) | inactive
O=C(COC(=O)Cc1ccc([N+](=O)[O-])cc1)NC1CCCCCC1 | inactive
CCOC(=O)c1ccc(NC(=O)CS(=O)(=O)c2cn(CC)c3ccccc23)cc1 | 14.1 µM (active)
O=C(Cn1nnc(-c2ccccc2)n1)NC(=O)NC1CCCC1 | inactive
